Experimental data taken from PubChem BioAssay (Tox21).
Inconclusive results are not listed. Entries that show only a call come without a potency. Unmarked numbers belong to inactive results. Calls of active or inactive are those of the source. Unless noted, calls follow the shape of the full dose curve.

Experiments:
[1] = target: Peroxisome proliferator-activated receptor delta (Homo sapiens) (UniProt Q03181); assay: qHTS assay to identify small molecule agonists of the peroxisome proliferator-activated receptor delta (PPARd) signaling pathway (AID 743212); also: potency is read from the fitted curve at half-maximal effect
In short: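 Steps: seed PPARd-bla HEK293H cells; incubate 5 h, 37 C, 5% CO2; add compounds in DMSO; incubate, 37 C; add LiveBLAzer B/G FRET substrate; hold 2 h at room temperature; measure fluorescence.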

[2] = target: Peroxisome proliferator-activated receptor delta (Homo sapiens) (UniProt Q03181); assay: qHTS assay to identify small molecule antagonists of the peroxisome proliferator-activated receptor delta (PPARd) signaling pathway (AID 743215; active = well fitted inhibition curve with a large enough effect in the signal ratio in the repeat runs, not every such curve was filed as active; the % refers to the signal ratio;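 also: cells stimulated with agonist L165041 at 300 nM final during compound exposure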; also: potency is read from the fitted curve at half-maximal effect)
In short: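 Cells: HEK293H with a UAS-driven beta-lactamase reporter responsive to PPARd. Compounds were co-added with L165041 (300 nM, final) and incubated 17 h at 37 C before a 2 h room-temperature FRET substrate step and fluorescence reading.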

[3] = qHTS assay to identify small molecule agonists of the farnesoid-X-receptor (FXR) signaling pathway - cell viability counter screen (AID 743218; active = well fitted curve in the direction sought with a large enough effect in the repeat runs; an effect the other way counts as inactive or inconclusive; also: nearly all actives have a fitted effect of over 45% in size; also: potency is read from the fitted curve at half-maximal effect)
In short: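 Cells were seeded, left 5 h at 37 C and 5% CO2, then dosed with compound in DMSO for 16 h. After the beta-lactamase FRET read, CellTiter-Glo was added and luminescence measured 30 min later.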

[4] = target: Bile acid receptor (Homo sapiens) (UniProt Q96RI1); assay: qHTS assay to identify small molecule agonists of the farnesoid-X-receptor (FXR) signaling pathway (AID 743220; active = well fitted activation curve with a large enough effect in the signal ratio in the repeat runs, not every such curve was filed as active; the % refers to the signal ratio; also: potency is read from the fitted curve at half-maximal effect)
In short: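 FXR-UAS-bla HEK 293T cells carrying a UAS-driven beta-lactamase reporter were plated for 5 h at 37C/5% CO2, then exposed to DMSO-dissolved Tox21 10K compounds for 16 h at 37C. A LiveBLAzer B/G FRET substrate was loaded for 2 h at room temperature before fluorescence reading.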

[5] = qHTS assay to identify small molecule antagonists of the farnesoid-X-receptor (FXR) signaling pathway - cell viability counter screen (AID 743221; active = well fitted cell-killing curve with a large enough effect in the repeat runs, not every such curve was filed as active; also: nearly all actives have a fitted effect of over 50% in size; also: potency is read from the fitted curve at half-maximal effect)
In short: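 FXR-UAS-bla HEK 293T cells were treated with test compounds plus chenodeoxycholic acid (50 uM final) for 16 h at 37 C. Cell viability in the same wells was then read as CellTiter-Glo luminescence after 30 min at room temperature.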

[6] = target: Vitamin D3 receptor (Homo sapiens) (UniProt P11473); assay: qHTS assay to identify small molecule agonists of the vitamin D receptor (VDR) signaling pathway (AID 743222)
In short: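 Cells carrying a VDR-driven beta-lactamase reporter are seeded at 2,000 per well and rested 4 h. Compounds in DMSO are added for 16 h at 37C, and FRET substrate fluorescence is measured after 2 h at room temperature.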

[7] = qHTS assay to identify small molecule agonists of the vitamin D receptor (VDR) signaling pathway - cell viability counter screen (AID 743224; active = well fitted curve in the direction sought with a large enough effect in the repeat runs; an effect the other way counts as inactive or inconclusive; also: nearly all actives have a fitted effect of over 50% in size; also: potency is read from the fitted curve at half-maximal effect)
In short: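 Cells: VDR-bla, 2,000/well, settled 4 h. Treatment: compounds in DMSO, 16 h, 37C/5% CO2. Readout: CellTiter-Glo luminescence after 30 min RT.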

[8] = qHTS assay to identify small molecule antagonists of the vitamin D receptor (VDR) signaling pathway - cell viability counter screen (AID 743225; active = well fitted curve in the direction sought with a large enough effect in the repeat runs; an effect the other way counts as inactive or inconclusive; also: nearly all actives have a fitted effect of over 50% in size; also: potency is read from the fitted curve at half-maximal effect)
In short: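 VDR-bla HEK 293T cells, 4 h pre-incubation at 37C, then compound plus 1-alpha,25-dihydroxyvitamin D3 (3 nM final) for 16 h. After the beta-lactamase FRET read, CellTiter-Glo was added to the same wells; luminescence after 30 min at room temperature.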

[9] = qHTS assay to identify small molecule agonists of the NFkB signaling pathway - cell viability counter screen (AID 1159515); also: nearly all actives have a fitted effect of over 55% in size; also: potency is read from the fitted curve at half-maximal effect
In short: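 Cells are seeded (2,000 NFkB-bla ME-180 per well), rested overnight, and dosed with DMSO-dissolved compounds for 5 hr at 37 C. Viability is then read by CellTiter-Glo luminescence after 30 min at room temperature.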

[10] = qHTS assay to identify small molecule agonists of the endoplasmic reticulum stress response signaling pathway - cell viability counter screen (AID 1159517); also: nearly all actives have a fitted effect of over 50% in size; also: potency is read from the fitted curve at half-maximal effect
In short: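 After overnight attachment, ESRE-bla HeLa cells were treated with Tox21 library compounds for 5 hr. CellTiter-Glo luminescence, read 30 min post-addition at room temperature, reported viability.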

[11] = qHTS assay to identify small molecule antagonists of the retinoid-related orphan receptor gamma (ROR-gamma) signaling pathway - cell viability counter screen (AID 1159520; active = well fitted curve in the direction sought with a large enough effect in the repeat runs; an effect the other way counts as inactive or inconclusive; also: nearly all actives have a fitted effect of over 50% in size; also: potency is read from the fitted curve at half-maximal effect)
In short: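 Cytotoxicity was read from cellular ATP (CellTiter-Glo luminescence) after 16 hr at 37 C with 1 uM doxycycline induction. The inducer was added 2 hr after compound transfer to Tet-on ROR gamma CHO cells.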

[12] = qHTS assay to identify small molecule agonists of the AP-1 signaling pathway - cell viability counter screen (AID 1159525); also: nearly all actives have a fitted effect of over 55% in size; also: potency is read from the fitted curve at half-maximal effect
In short: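 Intracellular ATP by Cell Titer Glo luminescence (30 min, RT) in the same ME-180 AP-1-bla wells after the 5 h compound exposure at 37 °C. Normalised to tetra n-octyl ammonium bromide and DMSO controls.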

[13] = qHTS assay to identify small molecule agonists of the AP-1 signaling pathway (AID 1159526)
[14] = target: Retinoic acid receptor RXR-alpha (Homo sapiens) (UniProt P19793); assay: qHTS assay to identify small molecule agonists of the RXR signaling pathway (AID 1159527); also: nearly all actives have a fitted effect of over 35% in size; also: potency is read from the fitted curve at half-maximal effect
In short: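 GeneBLAzer RXR-alpha-UAS-bla HEK 293T cells in medium with 2% charcoal-stripped FBS, pre-incubated 5 hr at 37 C, then exposed to compounds 16 hr. Beta-lactamase reporter read by FRET substrate, 2 hr room temperature, 460/530 nm emission.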

[15] = target: Vitamin D3 receptor (Homo sapiens) (UniProt P11473); assay: qHTS assay to identify small molecule antagonists of the vitamin D receptor (VDR) signaling pathway (AID 743223; active = well fitted inhibition curve with a large enough effect in the signal ratio in the repeat runs, not every such curve was filed as active; the % refers to the signal ratio; also: potency is read from the fitted curve at half-maximal effect)
In short: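 VDR-bla cells were plated, incubated 4 h at 37C, then given compound and 1alpha,25-dihydroxyvitamin D3 (3 nM final). After 16 h at 37C, LiveBLAzer B/G FRET substrate was added for 2 h at room temperature and fluorescence read.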

[16] = target: Nuclear receptor ROR-gamma (Homo sapiens) (UniProt P51449); assay: qHTS assay to identify small molecule antagonists of the retinoid-related orphan receptor gamma (ROR-gamma) signaling pathway (AID 1159521; active = well fitted curve in the direction sought with a large enough effect in the repeat runs; an effect the other way counts as inactive or inconclusive; also: nearly all actives have a fitted effect of over 50% in size; also: potency is read from the fitted curve at half-maximal effect)
In short: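 Tet-on RORγ CHO cells carrying a ROR response element–luciferase reporter were pretreated with compounds for 2 h, then induced with 1 uM (final) doxycycline hyclate for 16 h at 37 C. Antagonism was read as decreased ONE-Glo luminescence.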

[17] = qHTS assay to identify small molecule agonists of the peroxisome proliferator-activated receptor delta (PPARd) signaling pathway - cell viability counter screen (AID 743211; active = well fitted curve in the direction sought with a large enough effect in the repeat runs; an effect the other way counts as inactive or inconclusive; also: nearly all actives have a fitted effect of over 55% in size; also: potency is read from the fitted curve at half-maximal effect)
In short: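 PPARd-bla HEK293H cells (UAS-beta-lactamase reporter) were treated with compounds for 17 h at 37 C. Viability was then read in the same wells by CellTiter-Glo luminescence after 30 min at room temperature.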

[18] = qHTS assay to identify small molecule antagonists of the peroxisome proliferator-activated receptor delta (PPARd) signaling pathway - cell viability counter screen (AID 743213; active = well fitted curve in the direction sought with a large enough effect in the repeat runs; an effect the other way counts as inactive or inconclusive; also: nearly all actives have a fitted effect of over 50% in size; also: potency is read from the fitted curve at half-maximal effect)
In short: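 Luminescence from CellTiter-Glo, added after the bla read and incubated 30 min at room temperature, gives viability of HEK293H PPARd-bla cells exposed to compounds for 17 h at 37 C with 300 nM L165041.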

Sequence of Vitamin D3 receptor (Homo sapiens) (P11473 whole entry, looked up): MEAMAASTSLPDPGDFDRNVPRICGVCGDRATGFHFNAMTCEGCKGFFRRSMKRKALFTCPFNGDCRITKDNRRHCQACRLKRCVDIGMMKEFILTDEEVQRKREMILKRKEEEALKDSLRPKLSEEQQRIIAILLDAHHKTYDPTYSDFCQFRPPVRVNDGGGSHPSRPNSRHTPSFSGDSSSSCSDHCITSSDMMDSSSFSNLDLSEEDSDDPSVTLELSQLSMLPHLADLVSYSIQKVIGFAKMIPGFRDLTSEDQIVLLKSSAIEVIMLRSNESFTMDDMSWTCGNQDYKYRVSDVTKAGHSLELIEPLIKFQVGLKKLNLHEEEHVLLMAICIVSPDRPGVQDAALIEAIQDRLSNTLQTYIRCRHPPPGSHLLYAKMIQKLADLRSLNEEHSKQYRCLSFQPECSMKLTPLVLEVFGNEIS
Sequence of Peroxisome proliferator-activated receptor delta (Homo sapiens) (Q03181 whole entry, looked up): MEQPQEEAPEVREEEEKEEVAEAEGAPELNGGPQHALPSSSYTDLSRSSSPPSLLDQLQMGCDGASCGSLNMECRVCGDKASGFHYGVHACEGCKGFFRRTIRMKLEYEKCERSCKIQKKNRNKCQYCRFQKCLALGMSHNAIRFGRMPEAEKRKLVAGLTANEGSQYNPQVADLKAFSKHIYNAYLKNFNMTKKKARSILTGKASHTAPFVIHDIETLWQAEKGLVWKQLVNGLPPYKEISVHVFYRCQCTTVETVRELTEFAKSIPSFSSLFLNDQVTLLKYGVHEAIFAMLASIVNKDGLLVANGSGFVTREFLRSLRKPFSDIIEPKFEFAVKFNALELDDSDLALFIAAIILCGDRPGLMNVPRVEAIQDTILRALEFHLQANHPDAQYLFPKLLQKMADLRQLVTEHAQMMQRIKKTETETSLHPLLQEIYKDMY
Sequence of Bile acid receptor (Homo sapiens) (Q96RI1 whole entry, looked up): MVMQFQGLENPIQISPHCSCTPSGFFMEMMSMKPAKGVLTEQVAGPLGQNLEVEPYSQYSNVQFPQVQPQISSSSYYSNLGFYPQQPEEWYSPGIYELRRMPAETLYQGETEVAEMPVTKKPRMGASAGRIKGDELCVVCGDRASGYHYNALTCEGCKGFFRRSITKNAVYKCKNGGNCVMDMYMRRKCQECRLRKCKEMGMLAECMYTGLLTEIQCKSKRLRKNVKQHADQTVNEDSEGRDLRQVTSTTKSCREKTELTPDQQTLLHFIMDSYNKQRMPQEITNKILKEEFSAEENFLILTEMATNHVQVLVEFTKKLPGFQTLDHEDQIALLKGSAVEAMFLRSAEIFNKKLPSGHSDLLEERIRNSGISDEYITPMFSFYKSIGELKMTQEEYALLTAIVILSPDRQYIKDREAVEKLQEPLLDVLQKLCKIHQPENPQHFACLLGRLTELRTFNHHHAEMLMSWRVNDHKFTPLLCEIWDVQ
Sequence of Retinoic acid receptor RXR-alpha (Homo sapiens) (P19793 whole entry, looked up): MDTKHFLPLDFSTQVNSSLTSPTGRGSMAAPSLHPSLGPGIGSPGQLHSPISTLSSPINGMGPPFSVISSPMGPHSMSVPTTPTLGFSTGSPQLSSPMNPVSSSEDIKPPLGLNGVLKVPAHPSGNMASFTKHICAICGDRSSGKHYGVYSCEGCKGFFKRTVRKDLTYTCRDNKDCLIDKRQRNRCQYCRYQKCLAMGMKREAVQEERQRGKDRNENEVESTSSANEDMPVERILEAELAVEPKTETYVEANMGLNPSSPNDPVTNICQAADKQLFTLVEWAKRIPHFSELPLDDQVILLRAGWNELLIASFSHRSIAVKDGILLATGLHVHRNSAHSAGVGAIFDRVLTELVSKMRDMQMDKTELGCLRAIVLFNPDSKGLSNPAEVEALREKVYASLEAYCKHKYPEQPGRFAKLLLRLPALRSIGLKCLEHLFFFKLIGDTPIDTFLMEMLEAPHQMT

| SMILES | Potency [1] | Potency [2] | Potency [3] | Potency [4] | Potency [5] | Potency [6] | Potency [7] | Potency [8] | Potency [9] | Potency [10] | Potency [11] | Potency [12] | Potency [13] | Potency [14] | Potency [15] | Potency [16] | Potency [17] | Potency [18] |
| --- | --- | --- | --- | --- | --- | --- | --- | --- | --- | --- | --- | --- | --- | --- | --- | --- | --- | --- |
| Nc1c(Cl)cc(Cl)cc1Cl | inactive | inactive | inactive | inactive | inactive | inactive | inactive | inactive | inactive | inactive | inactive | inactive | inactive | 12.1 µM (active) | – | – | – | – |
| O=C(N/N=C/c1ccccc1O)c1ccncc1 | – | 2.11 µM (active) | inactive | inactive | – | – | – | – | inactive | inactive | inactive | inactive | – | – | 19 µM (active) | 23.7 µM (active) | – | – |
| Fc1ccc(C(c2ccc(F)cc2)N2CCN(C/C=C/c3ccccc3)CC2)cc1 | – | – | inactive | inactive | – | – | 29.8 µM (active) | – | inactive | inactive | – | inactive | inactive | – | – | 23.7 µM (active) | – | – |
| CC(C)(C)C(=O)OCOC(=O)[C@@H]1N2C(=O)[C@@H](NC(=O)[C@H](N)c3ccccc3)[C@H]2SC1(C)C | inactive | inactive | inactive | inactive | inactive | inactive | inactive | inactive | inactive | inactive | inactive | inactive | – | inactive | inactive | – | inactive | – |
| Nc1c2ccccc2nc2ccccc12 | 26.6 µM (active) | – | inactive | 9.44 µM (active) | inactive | – | inactive | – | inactive | inactive | – | inactive | inactive | – | – | inactive | inactive | inactive |
| CCCCCCCCCCn1cc[n+](CCCCCCCCCC)c1C | – | – | 39 µM (active) | – | 34.7 µM (active) | – | 15.5 µM (active) | 6.93 µM (active) | 55 µM (active) | 34.7 µM (active) | 19.4 µM (active) | 39 µM (active) | – | – | – | – | – | 13.8 µM (active) |
| Oc1ccc2c(c1)-c1ccccc1C2 | inactive | inactive | inactive | inactive | inactive | inactive | inactive | – | inactive | inactive | – | inactive | inactive | – | inactive | inactive | – | inactive |
| OCCCCCCCCCCCCBr | inactive | – | inactive | inactive | inactive | inactive | inactive | inactive | inactive | inactive | – | inactive | inactive | – | – | 62.1 µM (active) | inactive | inactive |
| C[n+]1cc2c3c(ccc2c2ccc4cc5c(cc4c21)OCO5)OCO3 | – | 2.59 µM (active) | 1.46 µM (active) | inactive | 1.46 µM (active) | – | 0.58 µM (active) | 1.31 µM (active) | 1.17 µM (active) | 1.31 µM (active) | 1.64 µM (active) | 2.08 µM (active) | – | – | – | – | – | 1.84 µM (active) |
| CN(C)[C@@H]1C(=O)C(C(N)=O)=C(O)[C@@]2(O)C(=O)C3=C(O)c4c(O)cccc4C[C@H]3C[C@@H]12 | – | – | inactive | – | inactive | – | inactive | inactive | inactive | inactive | – | inactive | inactive | inactive | – | 13.3 µM (active) | inactive | inactive |
| CCCN(CCC)C(=O)C(CCC(=O)OCCCN1CCN(CCOC(=O)Cc2c(C)n(C(=O)c3ccc(Cl)cc3)c3ccc(OC)cc23)CC1)NC(=O)c1ccccc1 (centres undefined) | – | 26.6 µM (active) | 16.8 µM (active) | inactive | 26.6 µM (active) | – | – | 26.8 µM (active) | 21.3 µM (active) | inactive | inactive | inactive | – | – | – | – | 23.7 µM (active) | 21.1 µM (active) |
